# Test results reported in PubChem BioAssay.
# Values without a mark were called inactive. A call without a number means that no potency is given here. For part of these data: Potency and affinity values are given separately. The source made the active and inactive calls. Unless noted, no rule for the calls is given here.
# Experiments:
# [1] = antimalarial activity against Dd2 strain (AID 2302;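 active = growth inhibition above 50% at the single 2 µM test dose, taken to imply half-maximal potency below 2 µM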); settings: P. falciparum Dd2 in RBCs, LDH growth readout, 72 h; at 2 µM; hits give high values
# [2] = human hepatoma cell viability loss – ATP luminescence, cytotoxicity control for P. falciparum antimalarial project, primary screen (AID 2303;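 active = inhibition above 50%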); settings: HepG2 viability, 24-48 h, at 10 µM, hits give high values
# [3] = molecular target: L-lactate dehydrogenase (Plasmodium falciparum (isolate CDC / Honduras)) (UniProt Q27743); assay: PfLDH activity inhibition – cell lysate, 3D7 strain, counter-screen for P. falciparum growth inhibition project (AID 2304); settings: P. falciparum 3D7 crude extract, LDH APAD/NBT absorbance; at 2 µM; hits give high values
# Sequence of L-lactate dehydrogenase (Plasmodium falciparum (isolate CDC / Honduras)) (Q27743 whole entry, looked up): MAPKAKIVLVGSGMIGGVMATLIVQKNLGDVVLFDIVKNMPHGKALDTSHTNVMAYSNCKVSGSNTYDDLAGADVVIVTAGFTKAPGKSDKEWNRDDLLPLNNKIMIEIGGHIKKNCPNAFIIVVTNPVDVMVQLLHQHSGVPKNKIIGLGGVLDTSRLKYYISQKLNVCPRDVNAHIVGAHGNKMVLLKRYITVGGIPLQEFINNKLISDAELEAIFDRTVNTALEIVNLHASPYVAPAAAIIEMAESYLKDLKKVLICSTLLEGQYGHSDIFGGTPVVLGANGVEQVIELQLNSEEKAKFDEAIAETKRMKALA
# [4] = inhibition of 3D7 malaria parasite growth – strain 3D7 (AID 2306); settings: P. falciparum 3D7 erythrocytic growth, LDH absorbance, 72 h; at 2 µM; hits give high values
# [5] = molecular target: Calcium-dependent protein kinase 1 (Plasmodium falciparum (isolate 3D7)) (UniProt P62344); assay: PfCDPK1 kinase inhibitors, biochemical, TCAMS library (AID 1159585; cut-off not given, nearly all actives have IC50 up to about 0.98 µM;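 also: inhibitors leave more ATP so luminescence rises with inhibition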); settings: recombinant PfCDPK1, Kinase-Glo ATP depletion luminescence
# Sequence of Calcium-dependent protein kinase 1 (Plasmodium falciparum (isolate 3D7)) (P62344 whole entry, looked up): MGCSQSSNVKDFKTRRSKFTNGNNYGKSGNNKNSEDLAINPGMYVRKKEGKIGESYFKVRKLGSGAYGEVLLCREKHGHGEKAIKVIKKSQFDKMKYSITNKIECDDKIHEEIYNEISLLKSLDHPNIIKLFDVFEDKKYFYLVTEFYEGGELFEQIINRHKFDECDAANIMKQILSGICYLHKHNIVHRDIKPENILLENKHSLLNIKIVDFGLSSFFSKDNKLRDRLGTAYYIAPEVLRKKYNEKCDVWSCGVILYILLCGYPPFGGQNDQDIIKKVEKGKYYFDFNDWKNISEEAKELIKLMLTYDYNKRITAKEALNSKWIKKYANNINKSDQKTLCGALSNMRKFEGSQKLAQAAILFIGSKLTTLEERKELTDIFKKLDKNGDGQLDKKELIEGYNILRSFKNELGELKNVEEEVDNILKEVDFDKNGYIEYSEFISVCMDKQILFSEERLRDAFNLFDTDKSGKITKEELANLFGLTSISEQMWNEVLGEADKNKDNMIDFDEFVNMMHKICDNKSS
# [6] = molecular target: Plasmodium falciparum protein kinase 6 (PK6, PF3D7_1337100) (UniProt Q8IDW1); assay: PfPK6 kinase inhibitors, biochemical, TCAMS library (AID 1159586); settings: recombinant PfPK6, Kinase-Glo ATP depletion luminescence
# Sequence of Plasmodium falciparum protein kinase 6 (PK6, PF3D7_1337100) (Q8IDW1 1-305): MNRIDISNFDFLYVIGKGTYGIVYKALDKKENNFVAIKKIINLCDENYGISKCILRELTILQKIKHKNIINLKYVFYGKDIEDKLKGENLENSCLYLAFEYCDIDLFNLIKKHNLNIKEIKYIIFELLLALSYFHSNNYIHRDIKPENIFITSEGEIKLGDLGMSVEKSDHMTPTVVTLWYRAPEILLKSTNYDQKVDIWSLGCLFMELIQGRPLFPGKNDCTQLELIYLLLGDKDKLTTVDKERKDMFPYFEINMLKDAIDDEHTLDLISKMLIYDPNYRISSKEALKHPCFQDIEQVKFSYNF
# [7] = molecular target: Protein kinase 7 (PK7), Plasmodium falciparum 3D7 (PF3D7_0213400) (UniProt Q7YTF7); assay: inhibition of Plasmodium PK7 catalytic activity – biochemical, TCAMS antimalarial set, Kinase-Glo luminescence (AID 1159587); settings: recombinant PfPK7, Kinase-Glo ATP depletion luminescence
# Sequence of Protein kinase 7 (PK7), Plasmodium falciparum 3D7 (PF3D7_0213400) (Q7YTF7 1-343): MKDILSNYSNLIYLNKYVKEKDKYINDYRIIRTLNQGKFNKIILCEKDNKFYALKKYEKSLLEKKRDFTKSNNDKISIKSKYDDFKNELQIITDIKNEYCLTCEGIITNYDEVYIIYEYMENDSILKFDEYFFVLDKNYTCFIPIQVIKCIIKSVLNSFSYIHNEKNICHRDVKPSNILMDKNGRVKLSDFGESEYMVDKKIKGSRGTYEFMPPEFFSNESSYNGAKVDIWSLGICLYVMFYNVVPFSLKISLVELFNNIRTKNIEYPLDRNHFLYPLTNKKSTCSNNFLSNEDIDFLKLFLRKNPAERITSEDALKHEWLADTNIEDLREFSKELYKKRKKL
# [8] = molecular target: Calcium-dependent protein kinase 4 (Plasmodium falciparum (isolate 3D7)) (UniProt Q8IBS5); assay: PfCDPK4 kinase inhibitors, biochemical, TCAMS library (AID 1159588; cut-off not given, nearly all actives have IC50 up to about 0.91 µM); settings: recombinant PfCDPK4, Kinase-Glo ATP depletion luminescence
# Sequence of Calcium-dependent protein kinase 4 (Plasmodium falciparum (isolate 3D7)) (Q8IBS5 whole entry, looked up): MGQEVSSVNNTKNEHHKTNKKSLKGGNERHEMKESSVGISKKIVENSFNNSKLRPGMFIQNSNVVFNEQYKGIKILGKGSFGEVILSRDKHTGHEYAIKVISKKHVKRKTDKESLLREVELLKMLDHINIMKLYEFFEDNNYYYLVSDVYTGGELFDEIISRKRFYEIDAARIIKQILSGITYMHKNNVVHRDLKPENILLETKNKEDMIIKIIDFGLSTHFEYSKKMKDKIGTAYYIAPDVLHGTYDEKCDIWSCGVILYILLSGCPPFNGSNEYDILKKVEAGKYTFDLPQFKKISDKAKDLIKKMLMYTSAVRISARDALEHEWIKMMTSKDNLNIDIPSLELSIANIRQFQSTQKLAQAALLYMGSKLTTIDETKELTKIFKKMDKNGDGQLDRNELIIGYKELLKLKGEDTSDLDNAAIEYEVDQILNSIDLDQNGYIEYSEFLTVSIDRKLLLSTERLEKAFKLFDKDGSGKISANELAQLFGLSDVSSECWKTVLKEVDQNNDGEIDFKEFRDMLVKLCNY
SMILES,growth inhibition [1],inhibition [2],inhibition [3],growth inhibition [4],outcome [5],outcome [6],outcome [7],outcome [8]
CCOC(=O)[C@H](Cc1cccc2ccccc12)NC(=O)[C@H](CCC(=O)OC(C)(C)C)NC(=O)c1ccc(N(C)Cc2cnc3nc(N)nc(N)c3n2)cc1,96% (active),66% (active),-2%,93% (active),inactive,inactive,inactive,inactive
CSc1sc(NC(=O)Nc2cccc(C(F)(F)F)c2)cc1C#N,46%,27%,-1%,99% (active),inactive,inactive,inactive,inactive
COc1cc2c(C3CCN(CC4CCN(C(=O)/C=C/c5ccc(Cl)c(Cl)c5)CC4)CC3)c[nH]c2cn1,88% (active),27%,-1%,101% (active),inactive,inactive,inactive,inactive
